# PubChem BioAssay AID2384 (Southern Research Specialized Biocontainment Screening …, 2010)
# The campaign covered roughly 2,300 compounds. About 1,100 (48%) were called active. No rule for the calls is given here. So high a share suggests a set chosen from earlier hits. This is one part of the list. Potency and affinity values are given separately.
# Assay: inhibitors in S. typhi counter-screen strain, dose response, counter-screen for PhoP regulon inhibitor project, fluorescence, 4 h (AID 2384)
# Settings: S. typhi GFP reporter counter-screen; series mostly up to 150 µM; inhibition: at the top concentration
row,Structure (SMILES),inhibition
1,O=Cc1cc(CCC(=O)O)ccc1O,34.3% (inactive)
2,CCOC(=O)c1ccc(NC(=O)c2cc3c(s2)CCC3)cc1,13% (inactive)
3,CCOC(=O)c1ccc(NC(=O)CSc2nc(N3CCOCC3)nc(N3CCOCC3)n2)cc1,3.08% (inactive)
4,CCCCCCOc1ccc(N2C(=O)CC(SC(=NCC)NCC)C2=O)cc1 (configuration not stated),-11.7% (inactive)
5,CCCCOc1ccc(CN2CCC(O)CC2)cc1,37.8% (inactive)
6,Cc1cc(C)n2nc(SCn3nnc4ccccc4c3=O)nc2n1,13.7% (inactive)
7,Cc1ccc(NC(=O)CSc2ccc(-c3ccco3)nn2)cc1,29.4% (inactive)
8,O=C(CCNC(=O)c1ccco1)Nc1cccc(Br)c1,35% (inactive)
9,CCC1(CC)C(=O)NC(=O)NC1=Nc1cccc(OC)c1,-22% (inactive)
10,Cc1ccc(N2C(N)=C(C#N)C(c3cccnc3)C3=C2CC(C)(C)CC3=O)cc1 (configuration not stated),-10.7% (inactive)
11,C=CCSc1nnc(NC(=O)CSc2nc3ccccc3o2)s1,21% (inactive)
12,COc1ccccc1C(=O)NNC1=C(C(=O)C(F)(F)F)CCC1,36.3% (inactive)
13,Cc1cc(C)c(-n2nnnc2SC(C)C)c(C)c1,22.1% (inactive)
14,COc1cc2c(cc1OC)[C@H](Cc1ccc(O)cc1)NCC2,26.9% (inactive)
15,Cc1cccc(N2CCN(C(=O)CCN3C(=S)NC(C)(C)CC3C)CC2)c1C (configuration not stated),-24% (inactive)
16,COc1cc2c(cc1OC)CN(C(=O)CCCN1C(=O)c3ccccc3C1=O)CC2,14.8% (inactive)
17,COc1ccc(C(=O)Oc2cc(C(=S)N3CCOCC3)ccc2OC)cc1,-14.6% (inactive)
18,Cc1c(-n2c(SCC(=O)C(C)(C)C)nc3ccccc3c2=O)c(=O)n(-c2ccccc2)n1C,6.64% (inactive)
19,NC(=O)c1cc(C(=O)c2ccc(Cl)cc2Cl)c[nH]1,36.3% (inactive)
20,NC(=O)c1ccc[n+](CC(=O)c2cccc([N+](=O)[O-])c2)c1,-22.5% (inactive)
21,O=Cc1ccc(N2CCCCCC2)cc1,6.54% (inactive)
22,CC(C)CN1CCN(Cc2cnc(N3CCOCC3)s2)CC1CCO (configuration not stated),-6.77% (inactive)

row,Structure (SMILES),inhibition
1,O=C1c2ccccc2NC(c2cccc([N+](=O)[O-])c2)N1CCc1ccccc1 (configuration not stated),24% (inactive)
2,CN1C(=O)/C(=C2/C=Cc3ccccc3N2CCCS(=O)(=O)O)SC1=S,37.2% (inactive)
3,CCOC(=O)c1nc(C)n(-c2cc(Cl)ccc2Cl)n1,6.17% (inactive)
4,COc1ccccc1C1CN(c2ccc(F)cc2F)N=C1c1cccs1 (configuration not stated),-4.35% (inactive)
5,Cc1n[nH]c(=O)nc1NCCc1ccccc1,3.25% (inactive)
6,Cc1cccc(OCCSc2nnc(-c3ccoc3C)n2C)c1,17.9% (inactive)
7,CC(C)CC(=O)N1CCN(C(=O)CCC2CCCC2)CC1,10.6% (inactive)
8,Cc1cccc(NC(=O)C2CCCN2S(=O)(=O)c2ccc3c(c2)n(C)c(=O)c(=O)n3C)c1 (configuration not stated),30.3% (inactive)
9,O=C(COc1ccc(Cl)cc1)N1CCN(C2CCCC2)CC1,20.5% (inactive)
10,O=C(CCN1CCOCC1)Nc1ccccc1,12.2% (inactive)
11,O=C(Nc1ccc(Cl)cc1)N1CCCN(Cc2ccccc2F)C1,22.7% (inactive)
12,Cc1cc(=O)oc2ccc(OCC(=O)N3CCC(C)CC3)cc12,9.4% (inactive)
13,O=C(O)COc1ccc(F)cc1Br,-9.25% (inactive)
14,O=C(/C=C/c1ccc(Cl)cc1Cl)NCc1ccncc1,21.3% (inactive)
15,CCCSc1nc2cc(OC)c(OC)cc2c(=N)n1CCCN1CCOCC1,13.2% (inactive)
16,CC(C)(C)c1ccc(NC(=O)NCc2ccco2)cc1,-4.75% (inactive)
17,COc1ccccc1Nc1nc(Cl)c(C=O)s1,28.1% (inactive)
18,COc1ccccc1-n1nc(C(=O)NCc2ccco2)c2ccccc2c1=O,-0.37% (inactive)
19,CC(C)(C)c1nc(SCC(=O)NCc2ccco2)c2ccccc2n1,-21.9% (inactive)
20,CCOC(=O)c1cc(-c2ccncc2)nc2c1c(C)nn2-c1ccccn1,-11.7% (inactive)
21,COc1cc(C(c2nnnn2C2CCCC2)N2CCN(C)CC2)cc(OC)c1OC (configuration not stated),-10.6% (inactive)
22,COc1ccc(N=CC2=C(Nc3ccc(OC)cc3)c3c(C)nn(-c4ccccn4)c3CC2)cc1,19.6% (inactive)

row,Structure (SMILES),inhibition
1,Cc1cc(C)nc(SCC(=O)Nc2sc3c(c2C#N)CCC(C)C3)n1 (configuration not stated),20.4% (inactive)
2,O=C(CSc1nc2c(c(=O)n1-c1ccc(F)cc1)SCC2)NCc1ccco1,-2.97% (inactive)
3,O=C(CSc1ncc(-c2ccc(F)cc2)[nH]1)NCc1ccco1,-28.9% (inactive)
4,Oc1ccccc1N=Cc1c(O)ccc2oc3c(c12)CCCC3,7.25% (inactive)
5,CCCCOc1ccc(C2=NNC(=O)CC2)cc1,23.2% (inactive)
6,Cc1ccc(C(=O)Nc2ccc3c(c2)ncn3C)cc1,18.6% (inactive)
7,Cc1c(C(=O)Nc2ccncc2)sc2nc(-c3ccc(F)cc3)cn12,-1.91% (inactive)
8,Cc1cc(C)c([C@@H]2C[C@H]3CN(C4CCCC4)C(=O)[C@]34CCCN24)c(-n2cccn2)c1,2.81% (inactive)
9,O=C(Oc1ccc[nH]c1=O)c1cc([N+](=O)[O-])cc([N+](=O)[O-])c1,37% (inactive)
10,Cc1ccc(C)c2[nH]c(=O)c(CN(Cc3cccnc3)C(=S)NCc3ccco3)cc12,-7.36% (inactive)
11,C#CCOCCOCCOCCNc1nc(N2CCN(C(=O)CCCCCCCCCCNC(=O)[C@H](CO)n3cc(CCCSC)nn3)CC2)nc(N2CCN(C(=O)CCCCCCCCCCNC(=O)[C@H](CCCN=C(N)N)n3cc(C[C@@H](C)CC)nn3)CC2)n1,-11.9% (inactive)
12,C#CCOCCOCCOCCNc1nc(N2CCN(C(=O)CCCCCCCCCCNC(=O)[C@H](CCCCN)n3cc(C[C@@H](C)CC)nn3)CC2)nc(N2CCN(C(=O)CCCCCCCCCCNC(=O)[C@@H]([C@H](C)O)n3cc(C)nn3)CC2)n1,9.45% (inactive)
13,C#CCOCCOCCOCCNc1nc(N2CCN(C(=O)CCCCCCCCCCNC(=O)Cn3cc(C[C@@H](C)O)nn3)CC2)nc(N2CCN(C(=O)CCCCCCCCCCNC(=O)[C@H](CCCN=C(N)N)n3cc(C[C@@H](C)CC)nn3)CC2)n1,7.83% (inactive)
14,CCN(CC)CCCNC(=O)c1c(O)c2c([nH]c1=O)CCCC2,1.16% (inactive)
15,COc1cc(C(=O)Nc2ccc3c(c2)OCCO3)ccc1OC(C)C,2.98% (inactive)
16,Cc1ccc(S(=O)(=O)N2CCOCC2)cc1NC(=O)CSc1nc(N)cc(=O)[nH]1,-11% (inactive)
17,C[C@@H](CO)NC(=O)c1ccc2c3n(nc2c1)-c1ccc(Cl)cc1CO3,-3.51% (inactive)
18,Cc1nc2nc(COc3ccccc3)nn2c(C)c1Cl,14.8% (inactive)
19,CC(C)C(=O)Nc1ccccc1-c1nc2ccccc2[nH]c1=O,4.85% (inactive)
20,O=C(/C=C/c1ccccc1)OCc1cnc(Cl)s1,-16.4% (inactive)
21,O=C(/C=C/c1ccccc1)NC(=S)N1CCSCC1,-4.32% (inactive)
22,CCc1nnc(NS(=O)(=O)c2ccc(NC(=S)NC(=O)/C=C/c3ccc(C(C)C)cc3)cc2)s1,39.2% (inactive)

row,Structure (SMILES),inhibition
1,COc1ccccc1-n1c(SCC(=O)O)nnc1-c1ccc(S(=O)(=O)N2CCCCC2)cc1,16.1% (inactive)
2,O=C(CCSCc1ccccc1F)NCc1cccs1,6.35% (inactive)
3,Nc1cc(N2CCOCC2)c(Cl)cc1[N+](=O)[O-],-13% (inactive)
4,O=C(NC1CC1)C1CCN(C2CCN(C(=O)Cc3ccc(F)cc3)CC2)CC1,-14.2% (inactive)
5,CCCC(=O)N1CCN(c2ccc(NC(=S)NC(=O)c3cccc(C)c3)cc2)CC1,-4.38% (inactive)
6,O=C(NNC(=O)c1cccs1)c1ccc2ccccc2c1,27.6% (inactive)
7,COc1ccc(-c2noc(CCC(=O)Nc3cccc(C)c3)n2)cc1,13.1% (inactive)
8,Cc1ccc(NC(=O)C(=O)NNC(=O)c2cccs2)cc1,26.1% [at 2.34 µM] (inactive)
9,COC(=O)c1ccc(NC(=S)NNC(=O)c2ccccc2)cc1,20.3% (inactive)
10,COc1cc(C(=O)NC(=S)Nc2cccc3nc(C)ccc23)cc(OC)c1OC,36.5% (inactive)
11,CC1(C)CC(=O)C(C(=O)/C=C/NCCc2ccccc2)C(=O)C1,20.5% (inactive)
12,Cc1ccc(-c2cc(N)nc(-c3ccccc3)c2)cc1,33% (inactive)
13,O=C1C(SCCO)=C(SCCO)C(=O)c2ccccc21,24.9% (inactive)
14,O=C(O)c1ccc(NC2=C(Cl)C(=O)c3ccccc3C2=O)cc1,-19.2% (inactive)
15,CC(C)C(NS(=O)(=O)c1cccc2nsnc12)C(=O)N1CCn2c1nc1ccccc12 (configuration not stated),20.8% (inactive)
16,COc1cccc(N2CCN(C(=S)NCc3ccco3)CC2)c1,-37.1% (inactive)
17,COc1ccc(Nc2nc(-c3ccccc3)nc3ccccc23)cc1S(=O)(=O)N1CCOCC1,-6.61% (inactive)
18,C=CCn1c(O)c(N=NC(=O)c2cccnc2)c2cc(Br)ccc21,-3.27% (inactive)
19,COc1cccc(C(=O)CC(=O)C(=O)Nc2cc(OC)c(OC)c(OC)c2)c1,11.7% (inactive)
20,Cc1cc(C)cc(N(C(=O)CNC(=O)c2cccs2)C(C(=O)NC2CCCC2)c2cccnc2)c1 (configuration not stated),16.6% (inactive)
21,CCc1c(C)nc2cc(-c3cc(OC)cc(OC)c3)nn2c1N1CCCC1,12.4% (inactive)
22,CCN1CCc2c(C#N)c(NCc3ccccc3)nc(NCCO)c2C1,10.4% (inactive)

row,Structure (SMILES),inhibition
1,Cc1[nH]nc2c1C(C1CC=CCC1)C(C#N)=C(N)O2 (configuration not stated),-21.3% (inactive)
2,C#CC(=O)N(c1cccc(OC)c1)C(C(=O)NC1CCCC1)c1cccs1 (configuration not stated),-6.44% (inactive)
3,CCOCCCNC(=O)C(c1ccc(OC)cc1)N(Cc1cccs1)C(=O)c1ccccn1 (configuration not stated),-14% (inactive)
4,O=C(CCCc1ccccc1)Nc1cccnc1,8.17% (inactive)
5,S=C(Nc1ccccc1Cl)N(Cc1ccccc1)Cc1ccccn1,-17% (inactive)
6,COCCCNC(=O)c1cc(OC)c(OC)c(OC)c1,-18.1% (inactive)
7,COc1ccc(CCC(=O)NCc2cn3ccccc3n2)cc1,-5.49% (inactive)
8,COc1ccc(-c2nc3ccc(C(=O)NCC(OC)OC)cc3nc2-c2ccc(OC)cc2)cc1,-2.98% (inactive)
9,O=c1c2ccccc2ncn1Cc1ccc(Cl)cc1,5.03% (inactive)
10,CCOC(=O)CSc1nnc2c(n1)C1(C)CCC2C1(C)C (configuration not stated),0.17% (inactive)
11,O=C(O)/C=C/c1cn(-c2ccccc2)nc1-c1cc2ccccc2oc1=O,-6.24% (inactive)
12,Cc1ccc(OCC(=O)N2CCN(S(C)(=O)=O)CC2)cc1,13.9% (inactive)
13,Cc1cccc(OCC(=O)NNc2c3ccccc3nc3ccccc23)c1,8.34% (inactive)
14,CCC(C)(C)NC(=O)COc1ccc(C(=O)c2ccccc2)cc1,3.67% (inactive)
15,CCOc1ccc(NC(=O)CN(C)S(=O)(=O)c2cccs2)cc1,14.8% (inactive)
16,COc1ccc(Cl)cc1S(=O)(=O)N1CCN(C(=O)c2ccco2)CC1,20.3% (inactive)
17,CCOC(=O)N1CCN(C(=S)NC(=O)c2ccc(Br)cc2)CC1,6.72% (inactive)
18,CCOC(=O)N1CCN(CC(=O)Nc2ccc(F)cc2F)CC1,4.71% (inactive)
19,CCOC(=O)c1ccc(S(=O)(=O)N2CCN(CCC#N)CC2)cc1,-7.98% (inactive)
